The source of these data is the supplement of paper PMC11628255, “Interference of metal ions on the bioluminescent signal of firefly, Renilla, and NanoLuc luciferases in high-throughput screening assays” (Frontiers in Chemistry, 2024).

For this assay, the system named is NanoLuc luciferase (NLuc). The assay is described as follows: residual bioluminescent signal relative to negative control without GSH; higher = less interference (more residual luciferase signal). The conditions noted are these: screening conditions buffer. The method, then:
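Selected metal salts at 3-4 concentrations tested on purified FLuc, NLuc or RLuc in screening buffer with 0, 0.2 or 2 mM glutathione added; 10 min enzyme pre-incubation at RT, luminescence 10 min after substrate. Signal normalised to negative control without GSH (% N_VALUE); triplicate wells.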

The mark [1] stands for this setting: metal salt concentration 1 mM, glutathione 0 mM.
Where [2] appears, read: metal salt concentration 1 mM, glutathione 0.2 mM.
Where [3] appears, read: metal salt concentration 1 mM, glutathione 2 mM.
Setting [4] is: metal salt concentration 0.001 mM, glutathione 0 mM.
The mark [5] stands for this setting: metal salt concentration 0.001 mM, glutathione 0.2 mM.
Where [6] appears, read: metal salt concentration 0.001 mM, glutathione 2 mM.

± gives the standard deviation of the averaged measurements.

For `O=[N+]([O-])[O-].O=[N+]([O-])[O-].[Cu+2]` [copper(II) nitrate], the residual bioluminescent signal was found to be 104 ± 4.1% (metal salt concentration 0.0005 mM, glutathione 0 mM); 106 ± 5.4% (metal salt concentration 0.0005 mM, glutathione 0.2 mM); 89.3 ± 3.6% (metal salt concentration 0.0005 mM, glutathione 2 mM); 101 ± 7.7% (metal salt concentration 0.017 mM, glutathione 0 mM); 104 ± 6.7% (metal salt concentration 0.017 mM, glutathione 0.2 mM); 92.9 ± 4.8% (metal salt concentration 0.017 mM, glutathione 2 mM). Moreover, the residual bioluminescent signal was 86.4 ± 3.7% (metal salt concentration 0.02 mM, glutathione 0 mM); 98 ± 2.7% (metal salt concentration 0.02 mM, glutathione 0.2 mM); 84.1 ± 2.6% (metal salt concentration 0.02 mM, glutathione 2 mM); 0.661 ± 0.17% under setting [1]; 1.03 ± 0.57% under setting [2]; 68.9 ± 7.9% under setting [3].

Consider `O=[N+]([O-])[O-].[Ag+]` [silver nitrate], for which the residual bioluminescent signal by setting is: under setting [4], 98.9 ± 6.8%; under setting [5], 102 ± 1.4%; under setting [6], 90.9 ± 4.7%; (metal salt concentration 0.0114 mM, glutathione 0 mM) 15.6 ± 8%; (metal salt concentration 0.0114 mM, glutathione 0.2 mM) 106 ± 1.6%; (metal salt concentration 0.0114 mM, glutathione 2 mM) 85.33 ± 0.82%. Further, the residual bioluminescent signal reads like this: (metal salt concentration 0.05 mM, glutathione 0 mM) 2.78 ± 0.95%; (metal salt concentration 0.05 mM, glutathione 0.2 mM) 107 ± 4.8%; (metal salt concentration 0.05 mM, glutathione 2 mM) 85.7 ± 1%; under setting [1], 3.17 ± 0.68%; under setting [2], 15.2 ± 5.5%; under setting [3], 82.48 ± 0.71%.

Turning to `O=[N+]([O-])[O-].O=[N+]([O-])[O-].[Zn+2]` [zinc nitrate], the residual bioluminescent signal is, setting by setting: under setting [4], 98.9 ± 6.3%; under setting [5], 103 ± 6.2%; under setting [6], 89.6 ± 2.3%; (metal salt concentration 0.174 mM, glutathione 0 mM) 50.9 ± 6%; (metal salt concentration 0.174 mM, glutathione 0.2 mM) 72.7 ± 2.8%; (metal salt concentration 0.174 mM, glutathione 2 mM) 77.5 ± 7.3%. The residual bioluminescent signal amounted to 34.2 ± 8.5% under setting [1]; 42.1 ± 1.7% under setting [2]; 63.9 ± 1.7% under setting [3]; 5.95 ± 1.4% (metal salt concentration 5 mM, glutathione 0 mM); 7.9 ± 2.7% (metal salt concentration 5 mM, glutathione 0.2 mM); 12.4 ± 2.1% (metal salt concentration 5 mM, glutathione 2 mM).
